Reference: PubChem BioAssay (Tox21)
Where “and” joins values, the source holds several entries; their conditions need not be identical. Identical values can stand only once. A number with no mark means an inactive call. Inconclusive results are not listed. Where a call stands in place of a potency, no number is given. Calls of active or inactive are those of the source. Unless noted, calls come from the whole dose curve; as a rule, active = well fitted curve in the direction sought with a large enough effect in the repeat runs; inconclusive = weak or mixed curves; inactive = no such curve, though single readings can be large; an effect the other way counts as inactive or inconclusive.

Columns and labels:
[1] = qHTS assay to test for compound auto fluorescence at 535 nm (green) in HEK293 cells (AID 720680); note: potency is the fitted concentration of half-maximal effect
[2] = qHTS assay to test for compound auto fluorescence at 460 nm (blue) in HEK293 cell free culture (AID 720681)
Outline: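 Compounds were added to cell-free DMEM with 10% FBS and fluorescence read directly. The blue channel used 405 nm excitation and 460 nm emission, with triamterene as the reference fluorophore.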

[3] = qHTS assay to test for compound auto fluorescence at 535 nm (green) in HEK293 cell free culture (AID 720682); note: potency is the fitted concentration of half-maximal effect
Outline: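 Green-channel intensity (Ex/Em 485/535 nm) was recorded from compound-treated wells containing only DMEM with 10% FBS. Fluorescein provided the equivalency standard.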

[4] = qHTS assay to test for compound auto fluorescence at 590 nm (red) in HEK293 cell free culture (AID 720683); note: potency is the fitted concentration of half-maximal effect
Outline: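 Cell-free wells of DMEM with 10% FBS received compound, and intrinsic fluorescence was read at excitation/emission 540/590 nm. Values expressed as equivalence to Rose Bengal sodium.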

[5] = qHTS assay to test for compound auto fluorescence at 590 nm (red) in HepG2 cell free culture (AID 720684); note: potency is the fitted concentration of half-maximal effect
Outline: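 Rose Bengal sodium served as the reference for red signal. Test compounds were dispensed into serum-containing MEM (10% FBS) without cells, and plates were read at 540/590 nm.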

[6] = qHTS assay to test for compound auto fluorescence at 460 nm (blue) in HepG2 cell free culture (AID 720685)
Outline: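 Cell-free plates of MEM plus 10% FBS received 23 nL compound or DMSO vehicle; blue-channel (405/460 nm) intensity scored against triamterene as reference fluorophore.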

[7] = qHTS assay to test for compound auto fluorescence at 535 nm (green) in HepG2 cell free culture (AID 720686); note: potency is the fitted concentration of half-maximal effect
[8] = qHTS assay to test for compound auto fluorescence at 460 nm (blue) in HepG2 cells (AID 720687)
Outline: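 HepG2 cells in MEM with 10% FBS, attached overnight at 37 C, were exposed to compound or DMSO for 1 hr at 37 C, 5% CO2. Blue fluorescence was read at 405/460 nm, with triamterene as reference fluorophore.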

[9] = qHTS assay to identify small molecule antagonists of the glucocorticoid receptor (GR) signaling pathway - cell viability counter screen (AID 720693); note: nearly all actives have a fitted effect of over 55% in size; note: potency is the fitted concentration of half-maximal effect
[10] = qHTS assay for identifying genotoxic compounds that show differential cytotoxicity against isogenic chicken DT40 cell lines with known DNA damage response pathways - Rad54/Ku70 mutant cell line (AID 743015); note: nearly all actives have a fitted effect of over 60% in size; note: potency is the fitted concentration of half-maximal effect
[11] = qHTS assay to identify small molecule antagonists of the androgen receptor (AR) signaling pathway - cell viability counter screen (AID 743033; note: nearly all actives have a fitted effect of over 45% in size; note: potency is the fitted concentration of half-maximal effect)
[12] = qHTS assay to identify small molecule antagonists of the androgen receptor (AR) signaling pathway using the MDA cell line - cell viability counter screen (AID 743041; note: nearly all actives have a fitted effect of over 45% in size; note: potency is the fitted concentration of half-maximal effect)
Outline: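 Cytotoxicity counter screen: MDA-kb2 AR-luc cells, compound + R1881, 16 h, 37C, 0% CO2; CellTiter-Fluor added at 15.5 h, fluorescence read after 30 min.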

[13] = qHTS assay to identify small molecule antagonists of the thyroid receptor (TR) signaling pathway - cell viability counter screen (AID 743064); note: nearly all actives have a fitted effect of over 50% in size; note: potency is the fitted concentration of half-maximal effect
Outline: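 In rat pituitary GH3.TRE-Luc reporter cells co-exposed to compound and 1 nM T3 for 23.5 h, cytotoxicity was assessed with CellTiter-Fluor in the same wells, read by fluorescence.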

[14] = qHTS assay for identifying genotoxic compounds that show differential cytotoxicity against isogenic chicken DT40 cell lines with known DNA damage response pathways - Rev3 mutant cell line (AID 743014); note: nearly all actives have a fitted effect of over 55% in size; note: potency is the fitted concentration of half-maximal effect
[15] = qHTS assay for identifying genotoxic compounds that show differential cytotoxicity against isogenic chicken DT40 cell lines with known DNA damage response pathways - wild type cell line (AID 743012); note: nearly all actives have a fitted effect of over 60% in size; note: potency is the fitted concentration of half-maximal effect
Outline: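 CellTiter-Glo luminescence readout of viability in wild type DT40 cells after 40 h compound exposure at 37 C/5% CO2; 300 cells/well; reagent incubated 30 min at room temperature before reading.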

[16] = target: Androgen receptor (Homo sapiens) (UniProt P10275); assay: qHTS assay to identify small molecule antagonists of the androgen receptor (AR) signaling pathway (AID 743035; active = well fitted inhibition curve with a large enough effect in the signal ratio in the repeat runs, not every such curve was filed as active; the % refers to the signal ratio; note: potency is the fitted concentration of half-maximal effect)
Outline: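 AR-bla HEK293 reporter cells; 4 h settle at 37C/5% CO2; compound + R1881 agonist, 16 h at 37C; LiveBLAzer B/G FRET substrate 2 h RT; fluorescence intensity read. qHTS format.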

[17] = target: Androgen receptor (Homo sapiens) (UniProt P10275); assay: qHTS assay to identify small molecule antagonists of the androgen receptor (AR) signaling pathway using the MDA cell line (AID 743042; note: nearly all actives have a fitted effect of over 55% in size; note: potency is the fitted concentration of half-maximal effect)
Outline: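 MDA-kb2 breast carcinoma cells carrying MMTV-luciferase (AR/GR responsive) were co-treated with compounds and the agonist R1881 for 16 h at 37C. Inhibition read as ONE-Glo luminescence; CellTiter-Fluor fluorescence measured in parallel for cytotoxicity.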

[18] = target: Glucocorticoid receptor (Homo sapiens) (UniProt P04150); assay: qHTS assay to identify small molecule agonists of the glucocorticoid receptor (GR) signaling pathway (AID 720691; active = well fitted activation curve with a large enough effect in the signal ratio in the repeat runs, not every such curve was filed as active; the % refers to the signal ratio); details: GR-bla HeLa, beta-lactamase reporter ratio, 18 h; activation: at 62.4 µM (top of the series)
Outline: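 HeLa GR-bla reporter line; cells pre-incubated 4 h, compound in DMSO 18 h at 37 C; LiveBLAzer B/G FRET substrate 2 h RT; fluorescence intensity read-out.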

[19] = target: Glucocorticoid receptor (Homo sapiens) (UniProt P04150); assay: qHTS assay to identify small molecule antagonists of the glucocorticoid receptor (GR) signaling pathway (AID 720692; active = well fitted inhibition curve with a large enough effect in the signal ratio in the repeat runs, not every such curve was filed as active; the % refers to the signal ratio)
Outline: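 Read-out: beta-lactamase FRET substrate fluorescence, 2 h at room temperature, in HeLa cells stably carrying a GRE-driven bla reporter. Compounds were co-incubated with 5 nM dexamethasone agonist (final) for 18 h at 37 C.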

[20] = target: Androgen receptor (Homo sapiens) (UniProt P10275); assay: qHTS assay to identify small molecule agonists of the androgen receptor (AR) signaling pathway using the MDA cell line (AID 743040; note: nearly all actives have a fitted effect of over 20% in size)
Outline: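 Luciferase read-out, ONE-Glo, 30 min RT. Cells: MDA-kb2 AR-luc, MMTV promoter with AR and GR response elements. Compound exposure 16 h, 37C, 0% CO2, after 5 h pre-incubation. qHTS agonist mode.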
Tags give direction and shape of the fitted curve or compound fluorescence and quenching.

Glucocorticoid receptor (Homo sapiens), sequence (P04150 whole entry, looked up): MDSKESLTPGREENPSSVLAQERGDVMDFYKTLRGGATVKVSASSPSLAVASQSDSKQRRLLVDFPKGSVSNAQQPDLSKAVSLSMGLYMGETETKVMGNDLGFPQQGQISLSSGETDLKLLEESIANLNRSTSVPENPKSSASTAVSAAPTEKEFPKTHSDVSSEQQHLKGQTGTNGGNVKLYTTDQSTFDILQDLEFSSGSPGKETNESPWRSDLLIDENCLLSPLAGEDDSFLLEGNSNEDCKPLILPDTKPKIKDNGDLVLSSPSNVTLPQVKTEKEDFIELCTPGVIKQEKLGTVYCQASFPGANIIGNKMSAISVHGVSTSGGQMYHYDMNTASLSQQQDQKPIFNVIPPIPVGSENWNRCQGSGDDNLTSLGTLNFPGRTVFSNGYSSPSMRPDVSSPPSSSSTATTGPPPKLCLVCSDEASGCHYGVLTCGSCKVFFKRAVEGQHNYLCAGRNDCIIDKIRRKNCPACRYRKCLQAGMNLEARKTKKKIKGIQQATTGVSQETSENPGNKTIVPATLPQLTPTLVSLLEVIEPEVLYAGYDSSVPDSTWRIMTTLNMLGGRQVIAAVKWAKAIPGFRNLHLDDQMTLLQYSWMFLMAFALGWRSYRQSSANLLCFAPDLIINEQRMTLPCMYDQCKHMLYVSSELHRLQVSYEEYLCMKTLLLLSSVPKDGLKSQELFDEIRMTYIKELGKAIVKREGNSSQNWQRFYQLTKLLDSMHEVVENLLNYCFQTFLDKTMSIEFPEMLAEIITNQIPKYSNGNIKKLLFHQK
Androgen receptor (Homo sapiens), sequence (P10275 whole entry, looked up): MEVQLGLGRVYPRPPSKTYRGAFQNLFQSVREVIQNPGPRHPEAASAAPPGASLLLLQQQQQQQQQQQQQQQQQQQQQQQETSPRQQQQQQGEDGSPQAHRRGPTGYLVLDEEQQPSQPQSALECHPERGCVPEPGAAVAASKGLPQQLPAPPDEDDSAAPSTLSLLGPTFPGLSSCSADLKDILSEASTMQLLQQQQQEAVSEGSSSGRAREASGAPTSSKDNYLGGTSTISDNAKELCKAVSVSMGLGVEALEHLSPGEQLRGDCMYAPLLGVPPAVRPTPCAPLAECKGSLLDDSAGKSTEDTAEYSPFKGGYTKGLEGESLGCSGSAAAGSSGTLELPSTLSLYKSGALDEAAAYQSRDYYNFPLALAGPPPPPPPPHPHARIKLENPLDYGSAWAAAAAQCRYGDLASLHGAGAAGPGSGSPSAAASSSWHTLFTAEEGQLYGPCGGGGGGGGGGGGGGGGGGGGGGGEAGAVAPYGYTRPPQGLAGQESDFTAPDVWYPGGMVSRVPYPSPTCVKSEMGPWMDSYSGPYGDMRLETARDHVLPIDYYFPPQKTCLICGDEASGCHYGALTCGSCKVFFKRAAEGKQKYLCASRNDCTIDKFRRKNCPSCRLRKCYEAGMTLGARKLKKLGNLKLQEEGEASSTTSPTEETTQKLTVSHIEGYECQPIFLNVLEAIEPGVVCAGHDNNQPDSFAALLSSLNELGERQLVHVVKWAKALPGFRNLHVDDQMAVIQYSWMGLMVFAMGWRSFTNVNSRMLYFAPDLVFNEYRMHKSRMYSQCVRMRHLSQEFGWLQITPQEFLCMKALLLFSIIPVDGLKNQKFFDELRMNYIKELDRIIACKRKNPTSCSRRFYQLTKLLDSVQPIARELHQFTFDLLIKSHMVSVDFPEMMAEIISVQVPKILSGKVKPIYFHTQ

CCOC(=O)COc1ccc(C)cc1
Potency [1]: inactive
Potency [2]: inactive
Potency [3]: inactive
Potency [4]: inactive
Potency [5]: inactive
Potency [6]: inactive
Potency [7]: inactive
Potency [8]: inactive
Potency [9]: inactive
Potency [10]: inactive
Potency [11]: inactive
Potency [12]: inactive
Potency [13]: inactive

NC1(c2ccc(-c3nc4ccn5c(=O)[nH]nc5c4cc3-c3ccccc3)cc2)CCC1
Potency [1]: inactive
Potency [2]: inactive
Potency [3]: inactive
Potency [4]: inactive
Potency [5]: inactive
Potency [6]: inactive
Potency [7]: inactive
Potency [8]: inactive
Potency [9]: inactive
Potency [14]: 5.31 µM (active)
Potency [10]: 1.33 µM (active)
Potency [13]: 13.3 µM (active)

CCN=c1cc2oc3cc(NCC)c(C)cc3c(-c3ccccc3C(=O)OCC)c-2cc1C
Potency [1]: 39.8 µM [fluorescent] (active)
Potency [2]: inactive
Potency [3]: 39.8 µM [fluorescent] (active)
Potency [4]: 3.16 µM [fluorescent] (active) and 4.47 µM [fluorescent] (active)
Potency [5]: 2.82 µM [fluorescent] (active) and 3.55 µM [fluorescent] (active)
Potency [6]: inactive
Potency [7]: 39.8 µM [fluorescent] (active)
Potency [8]: inactive
Potency [15]: 484 nM (active) and 172 nM (active)
Potency [14]: 384 nM (active) and 137 nM (active)
Potency [10]: 305 nM (active) and 109 nM (active)
Potency [11]: 689 nM (active) and 1.23 µM (active)
Potency [16]: 154 nM (active)
Potency [12]: 683 nM (active) and 386 nM (active)
Potency [17]: 108 nM (active) and 96.9 nM (active)
Potency [13]: 1.08 µM (active) and 1.22 µM (active)

CC(O)C#CC(C)O (stereo not drawn)
Potency [1]: inactive
Potency [2]: inactive
Potency [3]: inactive
Potency [4]: inactive
Potency [5]: inactive
Potency [6]: inactive
Potency [7]: inactive
Potency [8]: inactive
Potency [15]: 9.59 µM (active)
Potency [14]: 7.62 µM (active)
Potency [10]: 10.8 µM (active)
Potency [11]: 48.5 µM (active)
Potency [12]: inactive

C=C[C@](C)(O)CC[C@@H]1[C@@]2(C)CCCC(C)(C)[C@@H]2CC[C@@]1(C)O
Potency [1]: inactive
Potency [2]: inactive
Potency [3]: inactive
Potency [4]: inactive
Potency [5]: inactive
Potency [6]: inactive
Potency [7]: inactive
Potency [8]: inactive
Potency [15]: 24.3 µM (active)
Potency [14]: 19.3 µM (active)
Potency [10]: 19.3 µM (active)
Potency [12]: inactive
Potency [13]: 43.3 µM (active)

CCNc1nc(NC(C)CC)nc(OC)n1 (stereo not drawn)
Potency [1]: inactive
Potency [2]: inactive
Potency [4]: inactive
Potency [5]: inactive
Potency [6]: inactive
Potency [7]: inactive
Potency [8]: inactive
Potency [18]: inactive
Potency [19]: inactive
Potency [9]: inactive
Potency [11]: inactive
Potency [12]: inactive
Potency [13]: inactive

CCN1CCN(c2cc(-c3ccc(F)cc3)c3c(n2)CCCCCC3)CC1
Potency [1]: inactive
Potency [2]: inactive
Potency [3]: inactive
Potency [4]: inactive
Potency [5]: inactive
Potency [6]: inactive
Potency [7]: inactive
Potency [8]: inactive
Potency [10]: inactive
Potency [11]: inactive
Potency [16]: inactive
Potency [12]: inactive
Potency [17]: inactive
Potency [13]: 13.3 µM (active)

COC(=O)CC#N
Potency [1]: inactive
Potency [2]: inactive
Potency [4]: inactive
Potency [5]: inactive
Potency [6]: inactive
Potency [7]: inactive
Potency [8]: inactive
Potency [15]: inactive
Potency [14]: inactive
Potency [10]: inactive
Potency [11]: inactive
Potency [12]: inactive
Potency [13]: inactive

CNC(=S)NN
Potency [1]: inactive
Potency [2]: inactive
Potency [4]: inactive
Potency [5]: inactive
Potency [6]: inactive
Potency [7]: inactive
Potency [8]: inactive
Potency [19]: inactive
Potency [9]: inactive
Potency [15]: 7.7 µM (active)
Potency [14]: 7.7 µM (active)
Potency [10]: 7.7 µM (active)
Potency [11]: 3.89 µM (active)
Potency [12]: 48.6 µM (active)

Clc1ccccc1CN1CCc2sccc2C1
Potency [1]: inactive
Potency [2]: inactive
Potency [4]: inactive
Potency [5]: inactive
Potency [6]: inactive
Potency [7]: inactive
Potency [8]: inactive
Potency [15]: 23.7 µM (active)
Potency [14]: 21.1 µM (active)
Potency [10]: 26.6 µM (active)
Potency [11]: inactive
Potency [12]: inactive

CCCC(CC)CCCCCCCN (stereo not drawn)
Potency [1]: inactive
Potency [2]: inactive
Potency [4]: inactive
Potency [5]: inactive
Potency [6]: inactive
Potency [7]: inactive
Potency [8]: inactive
Potency [18]: inactive
Potency [19]: inactive
Potency [10]: inactive
Potency [11]: inactive
Potency [12]: inactive
Potency [13]: inactive

CN1CCN(C2Cc3ccccc3Sc3ccc(Cl)cc32)CC1 (stereo not drawn)
Potency [1]: inactive
Potency [2]: inactive
Potency [3]: inactive
Potency [4]: inactive
Potency [5]: inactive
Potency [6]: inactive
Potency [7]: inactive
Potency [8]: inactive
Potency [14]: 6.68 µM (active)
Potency [10]: 9.44 µM (active)
Potency [20]: inactive
Potency [17]: inactive
Potency [13]: 9.44 µM (active)

COC(=O)CC(C)CCC=C(C)C (stereo not drawn)
Potency [1]: inactive
Potency [2]: inactive
Potency [4]: inactive
Potency [5]: inactive
Potency [6]: inactive
Potency [7]: inactive
Potency [8]: inactive
Potency [18]: inactive
Potency [19]: inactive
Potency [11]: inactive
Potency [12]: inactive
Potency [13]: inactive

C[C@@]12C(=O)OC(=O)[C@]1(C)C1CCC2O1
fluorescence, % of fluorescein [1]: 0.0141% [at 18.6 µM]
fluorescence, % of fluorescent control [2]: -0.101% [at 18.6 µM]
fluorescence, % of fluorescent control [4]: 0.092% [at 18.6 µM]
fluorescence, % of Rose Bengal [5]: -0.0041% [at 18.6 µM]
fluorescence, % of fluorescent control [6]: -0.0149% [at 18.6 µM]
fluorescence, % of fluorescein control [7]: -0.0053% [at 18.6 µM]
fluorescence, % of fluorescent control [8]: -0.0452% [at 18.6 µM]
Potency [9]: 1.29 µM (active)
Potency [15]: inactive
Potency [14]: inactive
Potency [10]: inactive
Potency [12]: 3.35 µM (active)
Potency [13]: 2.27 µM (active)

CCCCCCCOC(=O)c1ccc(O)cc1
Potency [1]: inactive
Potency [2]: inactive
Potency [4]: inactive
Potency [5]: inactive
Potency [6]: inactive
Potency [7]: inactive
Potency [8]: inactive
Potency [9]: 49 µM (active)
Potency [15]: inactive
Potency [14]: 43.3 µM (active)
Potency [10]: 54.5 µM (active) and 48.6 µM (active)
Potency [11]: inactive
Potency [12]: inactive
Potency [13]: 61.1 µM (active)

C[C@H]1O[C@@H](O[C@H]2[C@@H](O)C[C@H](O[C@H]3[C@@H](O)C[C@H](O[C@H]4CC[C@@]5(C)[C@H](CC[C@@H]6[C@@H]5C[C@@H](O)[C@]5(C)[C@@H](C7=CC(=O)OC7)CC[C@]65O)C4)O[C@@H]3C)O[C@@H]2C)C[C@H](O)[C@@H]1O
Potency [1]: inactive
Potency [2]: inactive
Potency [4]: inactive
Potency [5]: inactive
Potency [6]: inactive
Potency [7]: inactive
Potency [8]: inactive
Potency [18]: inactive
Potency [9]: 535 nM (active) and 97.8 nM (active) and 193 nM (active)
Potency [15]: 596 nM (active) and 344 nM (active) and 854 nM (active)
Potency [14]: 596 nM (active) and 172 nM (active) and 428 nM (active)
Potency [10]: 750 nM (active) and 217 nM (active) and 381 nM (active)
Potency [11]: 84.9 nM (active) and 15.5 nM (active) and 30.6 nM (active)
Potency [16]: 338 nM (active) and 61.7 nM (active) and 136 nM (active)
Potency [12]: inactive
